Bioassay records: PubChem, National Center for Advancing Translational Sciences (NCATS)
BAZ2B inh: inhibitors of human BAZ2B bromodomain; AlphaScreen BAZ2B-H3K14Ac peptide displacement; Potency, µM (titrated, usually from 114 µM), without a hit: at the top dose activity change, negative = inhibition, most hits filed as inhibitors; actives 4.4% (n = 360,000); AID 504333; also: % is scaled to controls: 0 for no effect and ±100 for the full control effect; nearly all actives have a fitted effect of over 60% in size
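Multi-concentration screen (max 110 uM) measuring displacement of acetylated histone H3 peptide from BAZ2B by AlphaScreen, using 50 nM protein, 50 nM peptide and 10 ug/mL streptavidin donor plus Ni-chelate acceptor beads.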
G9a inh: G9a (human) methyltransferase inhibition; Potency, µM (top dose mostly 102 µM), without a hit: top-dose activity, negative = inhibition, most hits filed as inhibitors; G9a H3K9 monomethylation, AlphaScreen, 2 h; actives 8.8% (n = 350,000); Q96KQ7; AID 504332; also: % is scaled to controls: 0 for no effect and ±100 for the full control effect; nearly all actives have a fitted effect of over 75% in size
Target sequence (Q96KQ7 913-1193 limits assumed): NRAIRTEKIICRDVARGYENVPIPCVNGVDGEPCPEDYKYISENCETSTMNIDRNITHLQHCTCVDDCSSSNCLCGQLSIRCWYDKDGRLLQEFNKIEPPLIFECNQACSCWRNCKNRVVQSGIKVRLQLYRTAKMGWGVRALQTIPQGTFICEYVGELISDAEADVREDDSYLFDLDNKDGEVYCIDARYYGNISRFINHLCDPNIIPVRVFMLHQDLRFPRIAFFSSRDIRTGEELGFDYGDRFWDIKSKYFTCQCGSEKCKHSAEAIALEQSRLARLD
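Quantitative HTS format: methyltransferase activity on a biotin-tagged H3K9 peptide is measured by AlphaScreen, using a rabbit anti-monomethyl-H3K9 antibody with streptavidin donor and anti-IgG acceptor beads. Final levels are 20 nM enzyme, 500 nM peptide, 20 uM SAM; 2 h RT.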
JMJD2A Tudor: inhibitors of human JMJD2A Tudor domain; Potency, µM (highest dose often 114 µM), for the others: at the highest dose activity change, negative = inhibition, most hits filed as inhibitors; AlphaScreen JMJD2A-Tudor / H3K4me3 peptide binding; actives 4.4% (n = 390,000); AID 504339; O75164; also: % is scaled to controls: 0 for no effect and ±100 for the full control effect; nearly all actives have a fitted effect of over 50% in size
L3MBTL1 inh: blocks human L3MBTL1; Q9Y468; AlphaScreen L3MBTL1–H3K9me1 peptide binding; Potency, µM (top dose mostly 57.1 µM), for the others: at the highest dose activity, negative = inhibition, most hits filed as inhibitors; actives 0.66% (n = 230,000); also: % is scaled to controls: 0 for no effect and ±100 for the full control effect; nearly all actives have a fitted effect of over 60% in size
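L3MBTL1 50 nM + b-AHA-H3(1-15)K9me1 75 nM, 30 min RT; compound added, 30 min RT; streptavidin donor/Ni-chelate acceptor beads 10 ug/mL each final, 30 min RT dark; AlphaScreen read.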
HP1b binding inh: inhibitors of HP1-beta chromodomain binding to methylated histone tails; P83916; AlphaScreen HP1-beta / biotin-H3K9me3 peptide binding; Potency, µM (series often up to 114 µM), inactives show top-dose activity change, negative = inhibition, hits mostly inhibitors; actives 0.56% (n = 390,000); also: nearly all actives have a fitted effect of over 70% in size
Target sequence (P83916 whole entry, looked up): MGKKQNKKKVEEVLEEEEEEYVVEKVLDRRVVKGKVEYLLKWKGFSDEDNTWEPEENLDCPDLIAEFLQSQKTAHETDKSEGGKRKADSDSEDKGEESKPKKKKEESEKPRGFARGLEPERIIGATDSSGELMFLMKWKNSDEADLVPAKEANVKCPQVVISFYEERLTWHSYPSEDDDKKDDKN
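HP1-beta protein (50 nM final) preincubated 30 min at room temperature with biotinylated H3(1-18)K9me3 peptide (50 nM) in PBS pH 7.4, 0.01% Tween-20, then compound added for 30 min. AlphaScreen streptavidin donor/nickel chelate acceptor beads (10 ug/mL final), 30 min dark, luminescence read.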
Sfp PPTase inh: blocks B. subtilis Sfp PPTase activity. Q9F4F7. Biochemical Sfp PPTase activity, qHTS. Potency, µM, inactives show largest response in the series, negative = inhibition, usual class: inhibitors. actives 3.5% (n = 310,000);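 also: the enzyme is Sfp with the accession as filed and its product quenches rhodamine fluorescence; 0% = enzyme reaction without inhibitor and -100% = no enzyme wells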
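Sfp 15 nM + cpd, 15 min RT; start w/ rhodamine-CoA 5 uM, BHQ-2-YbbR 12.5 uM (final); 50 mM Hepes pH 7.6, 10 mM MgCl2, 0.01% NP-40, 0.01% BSA; read 525/598 nm at 0 and 30 min.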
An asterisk follows results filed as active; ? = inconclusive; . = no result given; ! = not active in a repeat; [ ] = dose if it differs, or a comment. An excerpt weighted towards active compounds, which were near 12% of everything screened. Calls follow the shape of the dose curve; as a rule, active = well fitted curve in the direction sought with a large enough effect; inconclusive = small, poorly fitted or top-dose-only effect, or another doubt; inactive = no such curve, though single readings can be large; an effect the other way counts as inactive or inconclusive. Potency is read from the fitted curve at half-maximal effect.

SMILES	BAZ2B inh	G9a inh	JMJD2A Tudor	L3MBTL1 inh	HP1b binding inh	Sfp PPTase inh
CCOC(=O)c1sc2nc(CSc3ccccc3Cl)[nH]c(=O)c2c1C	.	-30%	-24%	.	17%	6%
O=c1c2ccccc2cnn1-c1ccc2ccccc2c1	5%	20%[12.7 µM]	10%	.	33%	6%
Cc1cc(C)n(C(=O)CSc2nnc(SCC(=O)n3nc(C)cc3C)s2)n1	22%	79µM*	-26%	6%	25%	-15%
CCCC(=O)Nc1ccc(N2CCN(C(=O)CCC)CC2)cc1	-5%	50µM*	-20%	3%	11%	8%
COc1cccc2[nH]c3c(N4CCC(C)CC4)ncnc3c12	.	25%[59 µM]	-25%	24%	14%	-8%
COCC1CCN(Cc2c(C(=O)N3CCc4ccccc4C3)nc3ccc(Cl)cn23)C1 (stereo not given)	-34%	40µM*	-27%	.	25%	-13%
CCOc1ccc(N)c(SSc2cc(OCC)ccc2N)c1	32µM*	0.56µM*	13µM*	.	18µM*	2.8µM*
O=C(O)c1ccc(N/N=C/c2ccc(-c3ccccc3Cl)o2)cc1	-31%	56µM*	-11%	1%	1%	7%
COc1cccc([C@@H]2Oc3ccc(OC)cc3C(=O)[C@H]2OC(=O)NC2CCCC2)c1	.	.	.	.	.	1%
O=C(CSC1=Nc2ccccc2C2=NC(Cc3c[nH]c4ccccc34)C(=O)N12)NC1CCCCC1 (stereo not given)	-8%	50µM*	-13%	.	2%	-12%
COCCCNC(=O)C1CCN(c2ncnc3c2nc2n3CCCCC2)CC1	3%	0%[59 µM]	-18%	.	25%	.
COc1ccc(C(=O)CSc2nnc(CNC(=O)c3ccc(OC)c(OC)c3)n2C)cc1	7%	-4%[12.7 µM]	45µM*	2%	-8%	-15%
COC(=O)CCNC(=O)c1nn(Cc2ccccc2)c(=O)c2ccccc12	-2%	13%	11%	.	29%	17%
O=C(CC1SC(N2CCOCC2)=NC1=O)Nc1ccc(Cl)cc1 (stereo not given)	7%	50µM*	0%	-8%	31%	.
CCOC(=O)C1=C(C)N=c2s/c(=C/c3ccc(OCC(=O)O)c(OC)c3)c(=O)n2C1c1ccc(Cl)cc1 (stereo not given)	.	.	20µM*	.	32µM*	.
S=C(NCc1ccco1)Nc1ccc(N2CCOCC2)cc1	-6%	?	-24%[57.1 µM]	-7%	-14%	-22%
CCN1C(=O)C=CC1=O	.	1µM*!	.	.	.	.
CS(=O)(=O)N(CC(=O)N1CCN(Cc2ccc3c(c2)OCO3)CC1)Cc1ccc(Cl)cc1	56µM*	?	-27%	.	7%	-3%
Nc1nc2c(s1)CC(c1ccccc1)CC2 (stereo not given)	?	50µM*	5%[11.4 µM]	-5%	-2%	2%
COc1cc2ccccc2cc1C(=O)Nc1cccc(-c2nc3cc(C)c(C)cc3o2)c1C	2%	3.2µM*	7%	.	10%	.
Cc1cc(C)n(-c2nnc(NC(C)(C)C)nn2)n1	-10%	-16%	-9%	-4%	4%	12%
Cc1ccc(-c2c(=O)n(O)c3ccccc3[n+]2[O-])cc1	-20%	50µM*	?	.	-10%	11%
CC(Nc1cccc2ccccc12)C(=O)N/N=C/c1ccc([N+](=O)[O-])cc1 (stereo not given)	?	?	?	-27%	?	32µM*
Cc1ccccc1NC(=O)Cn1nnc2sc3c(c2c1=O)CC(C)(C)OC3	-4%	24%	-16%	-2%	-3%	4%
Cc1cc(OCC(=O)NCC2(N3CCN(C)CC3)CCCCC2)cc(C)c1Cl	-5%	1%[59 µM]	0%	.	42%	.
SMILES	BAZ2B inh	G9a inh	JMJD2A Tudor	L3MBTL1 inh	HP1b binding inh	Sfp PPTase inh
O=C(CSc1ccc(-c2ccco2)nn1)NCc1ccc(Cl)cc1	-3%	?	-16%	5%	25%	-29%
O=P(O)(O)CP(=O)(O)O	50µM*	7.1µM*	.	-10%	.	-5%
CCOc1ccc(CNS(=O)(=O)c2ccc3[nH]c4c(c3c2)CCCC4)cc1OC	45µM*	?	?	.	?	.
N/C(=N\OC(=O)COc1ccc2ccccc2c1Br)c1ccccn1	?	9%	4%	5%[11.4 µM]	53%	56µM*
O=C(CSc1cccc[n+]1[O-])Nc1ccc(N2CCOCC2)cc1	-21%	56µM*	.	-29%	.	11%
CSCC[C@H](NC(=O)[C@@H]1Cc2ccccc2CN1)C(=O)NC[C@H]1CC[C@H](C(=O)O)CC1	-14%	?	-10%	.	14%	1%
CN(C(=O)COC(=O)C1CCN(S(=O)(=O)c2c(Cl)cccc2Cl)CC1)C1CCS(=O)(=O)C1 (stereo not given)	6%	?	-4%	-4%	32%	.
C#CCOCCOCCOCCNc1nc(N2CCN(C(=O)[C@H](CCCCN)n3cc([C@@H](N)CC(N)=O)nn3)CC2)nc(N2CCN(C(=O)[C@H](CCCCN)n3cc([C@@H](N)CC(N)=O)nn3)CC2)n1	.	.	79µM*	2%	40%	.
O=C(Nc1ccc2nc(SCC(=O)N3CCCC3)sc2c1)c1ccccc1	-5%	-6%[59 µM]	-3%	.	41%	.
Cc1ccc(C)n1Cc1ccc(C(=O)O)cc1	16µM*	8.9µM*	0.79µM*	?	?	?
CC(C)(C)c1ccccc1Nc1nc(C#N)nc(NC2CCCC2)n1	.	.	-17%	.	.	.
O=[N+]([O-])c1cccc(-c2nc(NCc3ccccc3)c3ccccc3n2)c1	?	?	-17%	-8%	5%	2%
NS(=O)(=O)c1ccc(CNC(=O)Cc2ccc(S(=O)(=O)N3CCOCC3)s2)cc1	9%	-4%	-12%	-8%	10%	.
COc1ccccc1CNS(=O)(=O)c1ccc2[nH]cc(C(=O)O)c(=O)c2c1	-10%	-21%[59 µM]	40µM*	-10%	?	14%
CCCc1cc(C(=O)N2CCN(c3ccc(C(F)(F)F)cn3)CC2)sc1C	27%	28%	27%	.	37%[57 µM]	5%
C=CCSC1=C(C#N)C(c2ccccc2)CC(=O)N1 (stereo not given)	6%	50µM*	-24%	11%	25%	-29%
CC(=O)c1ccc(S(=O)(=O)N2CCN(C(=O)CSC(=S)N3CCCC3)CC2)cc1	-5%	5%	-22%	2%	7%	.
CCn1c(SCCN2CCCCC2)nc2c1c(=O)n(C)c(=O)n2C	.	.	-25%	.	71µM*	.
